Laboratory results as given in PubChem BioAssay AID504332 (National Center for Advancing Translational Sciences (NCATS), 2011).
“And” between values parts separate entries of the source, which are not always exact repeats. Equal entries are not always repeated. Screen size: about 350,000 compounds; about 31,000 (8.9%) were called active. A call without a number means that no potency is given here. Not shown: some 15% with an inconclusive outcome. The call rests on the fitted dose curve; in most records, active means well fitted inhibition curve with a large enough effect; inconclusive means small, poorly fitted or top-dose-only effect; inactive means no such curve, though single readings can be large or run the other way. Only a selection was taken, and actives are over-represented in it overall. A structure can be active in one record and inactive in another.

biological target: Histone-lysine N-methyltransferase EHMT2 (Homo sapiens) (UniProt Q96KQ7); assay: qHTS Assay for Inhibitors of Histone Lysine Methyltransferase G9a; settings: G9a H3K9 monomethylation, AlphaScreen, 2 h; series mostly up to 102 µM; further: nearly all actives have a fitted effect of over 75% in size
Procedure, shortened: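 AlphaScreen detection with an anti-monomethyl H3K9 antibody quantified product after a 2 h room-temperature reaction containing 500 nM biotinylated H3K9 peptide, 20 µM SAM and 20 nM enzyme, which had been preincubated 15 min with compound.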
Potency means the concentration at half of the fitted maximal effect.

Histone-lysine N-methyltransferase EHMT2 (Homo sapiens), sequence (Q96KQ7 913-1193 limits assumed): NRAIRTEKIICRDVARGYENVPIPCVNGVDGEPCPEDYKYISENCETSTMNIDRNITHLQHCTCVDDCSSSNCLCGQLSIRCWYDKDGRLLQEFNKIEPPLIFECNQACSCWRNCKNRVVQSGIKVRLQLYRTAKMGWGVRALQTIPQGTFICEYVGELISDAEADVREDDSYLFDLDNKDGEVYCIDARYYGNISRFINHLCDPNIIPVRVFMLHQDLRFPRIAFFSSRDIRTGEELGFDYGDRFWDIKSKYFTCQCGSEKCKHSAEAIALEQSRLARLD

Question: For c1ccc(CCNC2CCCCCC2)cc1, which Potency is on record?
Answer: The Potency was 7.08 µM (active).

Question: How did the activity, negative = inhibition turn out when CN(C)/C=C(\C=[N+](C)C)c1[nH]ncc1[N+](=O)[O-] was run?
Answer: The activity, negative = inhibition was “inactive”.

Question: Which activity, negative = inhibition does the source give for Cn1cc(/C=C/c2nc3ccccc3c(=O)n2-c2ccccc2)c2ccccc21 here?
Answer: Its activity, negative = inhibition is “inactive”.

Question: How did the activity, negative = inhibition turn out when C[C@@]12CC[C@H]3[C@@H](CC[C@]4(O)C[C@H](O)CC[C@@]34C=O)[C@]1(O)CC[C@@H]2C1=CC(=O)OC1 was run?
Answer: The activity, negative = inhibition was 21.4% [at 21.5 µM] (inactive).

Question: For CN(C)S(=O)(=O)c1cc(C(=O)N2CCC(C(=O)O)(c3ccccc3)CC2)ccc1Cl, which activity, negative = inhibition is on record?
Answer: Its activity, negative = inhibition is “inactive”.

Question: Which activity, negative = inhibition does the source give for COc1ccccc1OC(=O)c1ccc(C)c(S(=O)(=O)N2CCOCC2)c1 here?
Answer: The activity, negative = inhibition was “inactive”.

Question: Which activity, negative = inhibition does the source give for CN1CCC(OC(=O)c2cccc(F)c2)CC1 here?
Answer: The activity, negative = inhibition was “inactive”.

Question: Which activity, negative = inhibition does the source give for Cc1ccc(N(C)C(=O)Oc2cccc3ccc(C)nc23)cc1 here?
Answer: Its activity, negative = inhibition is “inactive”.

Question: How did the activity, negative = inhibition turn out when O=C(N/N=C/c1c(O)n(C2CC2)c(=S)[nH]c1=O)c1ccccc1Cl was run?
Answer: The activity, negative = inhibition was “inactive”.

Question: For Cc1ccc(-n2c(/C=C/c3cccc(C(F)(F)F)c3)nc3ccccc3c2=O)cc1, which activity, negative = inhibition is on record?
Answer: Its activity, negative = inhibition is “inactive”.

Question: For COc1cccc(C(=O)N2C[C@H]3C[C@@H](C2)c2cccc(=O)n2C3)c1, which activity, negative = inhibition is on record?
Answer: Its activity, negative = inhibition is 1.87% [at 12.7 µM] (inactive).

Question: CNC(=O)O/N=C(\N)Cc1csc2ccccc12 was tested. Which activity, negative = inhibition did it give?
Answer: Its activity, negative = inhibition is “inactive”.

Question: With N#CC1=C(N)Oc2c(c(=O)oc3ccccc23)C1c1ccccc1OC(=O)c1cccs1 (configuration not stated) as the compound, how does the activity, negative = inhibition read?
Answer: Its activity, negative = inhibition is “inactive”.

Question: Which activity, negative = inhibition does the source give for Cn1c(O)c(C=NCCN2CCNCC2)c(=O)n(C)c1=O here?
Answer: Its activity, negative = inhibition is “inactive”.

Question: For OC1/C(=C/c2ccc(C(F)(F)F)cc2)N2CCC1CC2 (configuration not stated), which activity, negative = inhibition is on record?
Answer: Its activity, negative = inhibition is “inactive”.

Question: How did the activity, negative = inhibition turn out when c1ccc2c(c1)[I+]c1ccccc1-2 was run?
Answer: Its activity, negative = inhibition is -19.1% [at 12.7 µM] (inactive).

Question: CN1CCN(Cc2ccccc2C(F)(F)F)CC1 was tested. Which activity, negative = inhibition did it give?
Answer: The activity, negative = inhibition was “inactive”.

Question: With COc1cc(C(=S)N2CCOCC2)ccc1O as the compound, how does the Potency read?
Answer: The Potency was 20 µM (active).

Question: What about the activity, negative = inhibition of the same compound?
Answer: Its activity, negative = inhibition is -4.38% [at 12.7 µM] (inactive).

Question: With O=C(COC(=O)c1ccccc1)Nc1ccccc1Sc1ccccc1 as the compound, how does the activity, negative = inhibition read?
Answer: The activity, negative = inhibition was 84.5% [at 59 µM] (inactive).

Question: How did the activity, negative = inhibition turn out when CCOc1cccc(=NC2CCCCC2)c2c(C)[nH]c(C)c12 was run?
Answer: The activity, negative = inhibition was 40.3% [at 12.7 µM] (inactive).

Question: CN1CCN(C(=O)COc2ccc(C(C)(C)C)cc2Br)CC1 was tested. Which activity, negative = inhibition did it give?
Answer: Its activity, negative = inhibition is “inactive”.

Question: How did the Potency turn out when CCCCC/C=C\C/C=C\C/C=C\C/C=C\CCCCCC(=O)NCCO was run?
Answer: The Potency was “inactive and 12.6 µM (active)”.

Question: With c1ccc(CCCCN2CCC(c3ccccc3)CC2)cc1 as the compound, how does the activity, negative = inhibition read?
Answer: The activity, negative = inhibition was “inactive”.

Question: How did the activity, negative = inhibition turn out when CC[N+]1(C)CCCC(OC(=O)C(O)(c2ccccc2)c2ccccc2)C1 (configuration not stated) was run?
Answer: The activity, negative = inhibition was “inactive”.

Question: Which Potency does the source give for C=CCN1CCC23c4c5ccc(O)c4O[C@H]2C(=O)CC[C@@]3(O)C1C5 (some centres not stated) here?
Answer: The Potency was “inactive and 31.6 µM (active)”.

Question: With Fc1cccc(F)c1CN1CCN(Cc2c(F)cccc2F)CC1 as the compound, how does the activity, negative = inhibition read?
Answer: Its activity, negative = inhibition is -4.67% [at 59 µM] (inactive).

Question: How did the activity, negative = inhibition turn out when O=C(Nc1cccc(OC(=O)N2CCCCC2)c1)N1CCOCC1 was run?
Answer: Its activity, negative = inhibition is “inactive”.

Question: Which activity, negative = inhibition does the source give for O=C1c2ccccc2NC(c2ccccc2O)N1NS(=O)(=O)c1ccccc1 (configuration not stated) here?
Answer: Its activity, negative = inhibition is “inactive”.

Question: How did the activity, negative = inhibition turn out when CCOC(=O)C(O)(c1ccc(N=Cc2ccccc2O)c(C)c1)C(F)(F)F (configuration not stated) was run?
Answer: Its activity, negative = inhibition is “inactive”.

Question: Which Potency does the source give for COc1ccccc1N=Nc1c(O)[nH]c(=S)[nH]c1=O here?
Answer: The Potency was 39.8 µM (active).

Question: How did the activity, negative = inhibition turn out when O=C(c1cc(-c2ccncc2)nc2ccccc12)N1CCC2(CC1)OCCO2 was run?
Answer: The activity, negative = inhibition was “inactive”.

Question: How did the activity, negative = inhibition turn out when CC1=C(C(=O)Nc2ccccc2)S(=O)(=O)CCO1 was run?
Answer: The activity, negative = inhibition was “inactive”.

Question: Which activity, negative = inhibition does the source give for C[C@]12CC[C@@H]3c4ccc(O)cc4C[C@@H](CCCCCCCCCS(=O)CCCC(F)(F)C(F)(F)F)C3[C@@H]1CC[C@@H]2O (some centres not stated) here?
Answer: Its activity, negative = inhibition is “inactive”.

Question: For COc1ccc(C(=O)C2CCCN(Cc3ccc(C)s3)C2)cc1OC (configuration not stated), which activity, negative = inhibition is on record?
Answer: Its activity, negative = inhibition is “inactive”.

Question: How did the activity, negative = inhibition turn out when CC1C2Cn3c(nc4ccccc43)C1N(C)O2 (configuration not stated) was run?
Answer: Its activity, negative = inhibition is 11.2% [at 12.7 µM] (inactive).

Question: With CCC(C)n1c(O)c(/C=N/Nc2nc3c(c(=O)n(C)c(=O)n3C)n2C)c(=O)[nH]c1=S (configuration not stated) as the compound, how does the Potency read?
Answer: The Potency was 25.1 µM (active).

Question: O=C(Cn1c(=O)n(CC2CS2)c2ccccc21)N1CCCCC1 (configuration not stated) was tested. Which activity, negative = inhibition did it give?
Answer: The activity, negative = inhibition was “inactive”.

Question: With CCN1CC2C3CCC(C)(O3)C2C1 (configuration not stated) as the compound, how does the activity, negative = inhibition read?
Answer: The activity, negative = inhibition was “inactive”.

Question: With CCOP(=S)(OCC)SCOC(=O)NCC(=O)OC as the compound, how does the activity, negative = inhibition read?
Answer: Its activity, negative = inhibition is “inactive”.

Question: For O=C(CCNS(=O)(=O)c1ccccc1)Nc1ccc(Cl)cc1C(=O)c1ccccc1, which activity, negative = inhibition is on record?
Answer: The activity, negative = inhibition was “inactive”.

Question: Which activity, negative = inhibition does the source give for NCCc1ccc(S(=O)(=O)F)cc1 here?
Answer: Its activity, negative = inhibition is “inactive”.

Question: Which Potency does the source give for O=C(O)C1CSC(c2cccnc2)N1 (configuration not stated) here?
Answer: The Potency was 3.55 µM (active).

Question: How did the activity, negative = inhibition turn out when COC(=O)C1=C(c2ccc(F)cc2OCc2ccccc2)C[C@@H]2CC[C@H]1N2C(=O)NCc1ccc(C(C)(C)C)cc1 was run?
Answer: The activity, negative = inhibition was 21.1% [at 2.33 µM] (inactive).

Question: CCN1CCN(Cc2cc(OC)c3c(c2)OCO3)CC1 was tested. Which activity, negative = inhibition did it give?
Answer: Its activity, negative = inhibition is “inactive”.

Question: COc1cc(C(c2c(O)c3ccccc3oc2=O)c2c(C)n(C)n(-c3ccccc3)c2=O)ccc1O (configuration not stated) was tested. Which Potency did it give?
Answer: The Potency was 44.7 µM (active).

Question: How did the Potency turn out when CCOC(=O)C1CCN(Cc2coc3ccc(Cl)cc3c2=O)CC1 was run?
Answer: Its Potency is 3.16 µM (active).

Question: CCCCCn1c(=O)c(C(=O)Nc2c(C)n(C)n(-c3ccccc3)c2=O)c(O)c2ccccc21 was tested. Which activity, negative = inhibition did it give?
Answer: The activity, negative = inhibition was “inactive”.

Question: C[N+]12CN3CN(CN(C3)C1)C2 was tested. Which Potency did it give?
Answer: Its Potency is 1.12 µM (active).

Question: With O=C(Nc1ccc(Cl)cc1C(=O)c1ccccc1)c1cc(Cl)cc(Cl)c1 as the compound, how does the activity, negative = inhibition read?
Answer: The activity, negative = inhibition was “inactive”.

Question: How did the activity, negative = inhibition turn out when COc1ccc(S(=O)(=O)NCc2ccc(C(=O)N3CCC4(CC3)OCCO4)cc2)cc1 was run?
Answer: The activity, negative = inhibition was 7.61% [at 59 µM] (inactive).

Question: With CCN(CC)C(=O)c1ccc(NC(=O)c2sccc2-c2ccccc2)cc1 as the compound, how does the activity, negative = inhibition read?
Answer: Its activity, negative = inhibition is “inactive”.

Question: How did the activity, negative = inhibition turn out when CC(C)(C)[C@]1(O)C[C@@H]2OC(=O)C[C@@]23C(=O)O[C@@H]2OC(=O)[C@H](O)[C@]213 was run?
Answer: Its activity, negative = inhibition is “inactive”.

Question: CC(Cc1ccccc1)NCCC(c1ccccc1)c1ccccc1 (configuration not stated) was tested. Which activity, negative = inhibition did it give?
Answer: Its activity, negative = inhibition is “inactive”.

Question: With CCN1CCN(C(=O)Cc2coc3cc(C)cc(C)c23)CC1 as the compound, how does the activity, negative = inhibition read?
Answer: The activity, negative = inhibition was “inactive”.

Question: CCOC(=O)C1CN(C)CCC1=O (configuration not stated) was tested. Which activity, negative = inhibition did it give?
Answer: The activity, negative = inhibition was 26.6% [at 2.33 µM] (inactive).

Question: How did the activity, negative = inhibition turn out when CCCCC/C=C\C/C=C\C/C=C\C=C\[C@H](CCCC(=O)O)OO was run?
Answer: Its activity, negative = inhibition is “inactive”.

Question: Which activity, negative = inhibition does the source give for CCOC(=O)CC1=C(C(=O)OCC)C2(C(=O)N1)C(C(=O)OC)=C(N)Oc1ccccc12 (configuration not stated) here?
Answer: The activity, negative = inhibition was “inactive”.

Question: For O=C(O)COc1ccccc1/C=C1\C(=O)NC(=O)N(CCC2=CCCCC2)C1=O, which Potency is on record?
Answer: Its Potency is 50.1 µM (active).

Question: Which activity, negative = inhibition does the source give for CC(=O)NBr here?
Answer: The activity, negative = inhibition was “inactive”.

Question: How did the activity, negative = inhibition turn out when NC(=O)Nc1cccc(C(F)(F)F)c1 was run?
Answer: The activity, negative = inhibition was “inactive”.

Question: Cc1nn(Cc2ccccc2Cl)c(Cl)c1C(=O)OC(C(=O)NC(N)=O)C(C)C (configuration not stated) was tested. Which activity, negative = inhibition did it give?
Answer: Its activity, negative = inhibition is 3.99% [at 59 µM] (inactive).
